Source: PubChem
aSyn UTR act – Activators working through SNCA 5'UTR binding (MLPCN). 300,000 tested, 7.1% active. activity score, % (tested at 7.5 µM), hits read low. alpha-synuclein 5'UTR reporter, activators screen. AID 1814; in the data active means activity score below about -60%
* marks the source's active call; other numbers are inactive results. Not all results are given here.

What do the screens show for `Cc1ccccc1-n1c(C)nnc1SCc1nc2ccccc2s1`?
aSyn UTR act: -250*

Results for Cc1[nH]n(C(N)=S)c(=O)c1N=Nc1cccc(C(F)(F)F)c1 ?
aSyn UTR act: -165*

Results for Cc1ccc(NC(=S)c2ccc(N(C)C)cc2)cc1 ?
aSyn UTR act: 55

Results for CCN(CC)c1ccc(NC(=O)Nc2ccc(C(C)=O)cc2)cc1 ?
aSyn UTR act: -68*

Results for CCOC(=O)c1nn(-c2ccc(C)cc2)cc1C(=O)c1ccccc1 ?
aSyn UTR act: -120*

What do the screens show for `CCN(CC)c1cc(C)c2cc(NC(=O)c3cccs3)ccc2n1`?
aSyn UTR act: -65*

Results for C/C(CC(=O)Nc1ccc2c(c1)OCCO2)=N\NC(=O)c1ccccn1 ?
aSyn UTR act: -143*

What do the screens show for `Cc1nnc(CN(C)C(=O)c2cc(COc3ccc(F)cc3Cl)on2)o1`?
aSyn UTR act: -100*

How did Cn1c(=N)n(CC(=O)c2ccc(Cl)c(Cl)c2)c2ccccc21 do in these assays?
aSyn UTR act: 81

How did CC1(C)CC(=O)c2c(O)cc(OCc3ccc(Br)cc3)cc2O1 do in these assays?
aSyn UTR act: -165*

Results for O=C(NC1CCCC1)c1n[nH]c2ccccc12 ?
aSyn UTR act: -86*

What do the screens show for `Cc1ccc(N=Nc2ccc(O)c3ncccc23)cc1C`?
aSyn UTR act: 74

How did COc1cc2ccccc2cc1C(=O)Nc1ccc(Cl)cn1 do in these assays?
aSyn UTR act: -111*

How did CC(C)NCC(O)Cn1c2c(c3ccccc31)CCc1c-2cnn1-c1ccccc1 (centres undefined) do in these assays?
aSyn UTR act: 108

What do the screens show for `CCOC(=O)c1ccc(N2Cc3ccccc3C2=NC(=O)c2cccc([N+](=O)[O-])c2)cc1`?
aSyn UTR act: -212*

Results for O=C(Nc1ccc(F)cc1F)c1ccc2nc(N3CCOCC3)sc2c1 ?
aSyn UTR act: -62*

Results for CCn1nccc1C(=O)Nc1ccc(C)c(C)c1 ?
aSyn UTR act: -178*

Results for CC(=O)c1ccc(OCc2cc(C(=O)NC3CCCCC3)no2)cc1 ?
aSyn UTR act: -81*

How did CCc1cc2c(C)ccc(C)c2nc1SCC(=O)Nc1cc(C)on1 do in these assays?
aSyn UTR act: 55

What do the screens show for `O=C(Cc1sc(Nc2ccccc2)nc1-c1ccccc1)NCc1ccccn1`?
aSyn UTR act: -182*

Results for CCn1nccc1C(=O)Nc1ccc(C(=O)OC(C)C)cc1 ?
aSyn UTR act: -163*

What do the screens show for `CCS(=O)(=O)c1ccc2oc(Nc3cccc(OC)c3)nc2c1`?
aSyn UTR act: -145*

Results for Cc1[nH][nH]c(=O)c1C=Nc1ccc(C(F)(F)F)cc1 ?
aSyn UTR act: -77*

How did CC(C)(C)c1csc(NC(=O)c2ccccc2O)n1 do in these assays?
aSyn UTR act: -141*

What do the screens show for `Cc1ccc(C2=[N+]([O-])C3(CCCCC3=O)N(O)C2(C)C)cc1` (centres undefined)?
aSyn UTR act: 49

Results for COc1ccccc1C(=O)N1CCN(c2cccc(Cl)c2)CC1 ?
aSyn UTR act: 64

How did COC(=O)c1ccc(N2CCC(C)CC2)c(N)c1 do in these assays?
aSyn UTR act: -99*

How did Cc1ccc(-c2nnn(CCC(=O)NC(C)(C)C)n2)cc1 do in these assays?
aSyn UTR act: -80*

How did CC(=O)Nc1cccc(C(=O)/C=C/c2ccc(N(C)C)cc2)c1 do in these assays?
aSyn UTR act: -71*

How did COc1cc(NC(=O)N2CCNC2=O)cc(C(=O)Nc2cccc(C(F)(F)F)c2)c1 do in these assays?
aSyn UTR act: 68

What do the screens show for `CC1CCC/C(=N\NC(=O)Nc2ccccc2)C1` (centres undefined)?
aSyn UTR act: -142*

What do the screens show for `COc1ccc(-c2cc(C(=O)Nc3cccc(Cl)c3)no2)cc1`?
aSyn UTR act: -266*

How did O=C1c2ccccc2C(=O)N1CCCOc1ccccc1 do in these assays?
aSyn UTR act: -62*

How did Cc1ccc(OCc2nc(-c3ccccn3)no2)cc1 do in these assays?
aSyn UTR act: -64*

What do the screens show for `Cc1ccc(N=Cc2sc(O)c3ccccc23)c(C)c1`?
aSyn UTR act: -190*

What do the screens show for `CCOc1cc(N2CCOCC2)c(OCC)cc1NC(=O)c1cc(-c2ccco2)nc2ccccc12`?
aSyn UTR act: 114

How did O=C(Nc1ccccc1)Nc1ccc(Br)c(Cl)c1 do in these assays?
aSyn UTR act: -126*

Results for O=C(Nc1cccc(Cl)c1)c1ccc2c(c1)OCCO2 ?
aSyn UTR act: -123*

Results for Cc1cc(/C=N/NC(=O)c2cccs2)c(C)n1-c1cnccn1 ?
aSyn UTR act: -170*

What do the screens show for `CCN(C)c1ccc(/C=N\n2nnnc2N)cc1`?
aSyn UTR act: -115*

Results for CC(=O)Nc1ccc2c(c1)ncn2-c1ccccc1 ?
aSyn UTR act: -110*

Results for O=C(Nc1ccc2c(c1)OCCO2)c1ccc(CN2CCOCC2)cc1 ?
aSyn UTR act: -148*

How did Cc1cccc(-n2ncc3c(N)ncnc32)c1 do in these assays?
aSyn UTR act: -74*

How did CCCCN(C(=O)NC(=O)Nc1cccc(C)c1C)S(C)(=O)=O do in these assays?
aSyn UTR act: -92*

What do the screens show for `CCCNC(=O)c1ccc2c(=O)c(O)c(-c3ccc(OC)cc3)[nH]c2c1`?
aSyn UTR act: 88

What do the screens show for `CCCOc1ccc(C(=O)NNC(=S)NC(C)=O)cc1`?
aSyn UTR act: 68

How did CCn1cnc2sc(C(=O)Nc3ccc4c(c3)OCO4)c(C)c2c1=O do in these assays?
aSyn UTR act: -145*

How did O=C(Nc1ccc2c(c1)OCO2)c1cccs1 do in these assays?
aSyn UTR act: -176*

What do the screens show for `COc1ccc(CC(=O)Nc2ccc(C(C)=O)cc2)cc1`?
aSyn UTR act: -86*

What do the screens show for `COCC(C)N1CCC(Oc2cccc(C(=O)NCCc3ccccc3)c2)CC1` (centres undefined)?
aSyn UTR act: -72*

How did CCCC[n+]1c(-c2ccc(Cl)cc2Cl)csc1Nc1ccccc1 do in these assays?
aSyn UTR act: -128*

How did Cc1oc2c(c1C(=O)N1CCC(C)CC1)C(=O)c1ccccc1C2=O do in these assays?
aSyn UTR act: 83

How did Cc1ccc(NC(=O)CSCc2ccc(F)cc2)cc1 do in these assays?
aSyn UTR act: -81*

How did Cc1ccc(NC(=O)c2ccc([N+](=O)[O-])o2)c(C)c1 do in these assays?
aSyn UTR act: -74*

How did CC1C/C(=C/c2ccncc2)C(=O)/C(=C/c2ccncc2)C1 (centres undefined) do in these assays?
aSyn UTR act: -107*

How did CSc1ccccc1NC(=S)Nc1cccc(C(F)(F)F)c1 do in these assays?
aSyn UTR act: -64*

Results for CCc1ccc(/C=N\NC(=O)c2ccc(Br)o2)s1 ?
aSyn UTR act: -167*

How did CCN1/C(=C/c2ccc3cccc(C)c3[n+]2CC)Sc2ccccc21 do in these assays?
aSyn UTR act: -134*

How did O=C(/C=C\Nc1ccc2c(c1)OCO2)c1ccccn1 do in these assays?
aSyn UTR act: 118

What do the screens show for `COc1ccc(-c2nc3c(n2O)CCc2c-3no[n+]2[O-])cc1`?
aSyn UTR act: -131*

What do the screens show for `O=C(Nc1ccccc1)c1ccc(CSc2ccccn2)cc1`?
aSyn UTR act: -102*

What do the screens show for `Cc1ccc(-n2c(N)c(C(=O)Nc3c(C)n(C)n(-c4ccccc4)c3=O)c3nc4ccccc4nc32)cc1C`?
aSyn UTR act: 74

How did CC(C)(C)c1ccc(C(=O)NCCOc2ccccc2F)cc1 do in these assays?
aSyn UTR act: 77

Results for Nc1cc(-c2ccccc2)ccc1O ?
aSyn UTR act: -118*

What do the screens show for `CCOc1ccc(/C=C/C2=Cc3c(sc(NC(=O)CSc4n[nH]c(N)n4)c3C#N)C(C)(C)C2)cc1`?
aSyn UTR act: -95*

How did NNc1nc(Nc2ccccc2)nc(Nc2ccccc2)n1 do in these assays?
aSyn UTR act: -117*
